A number with no mark means an inactive call. Results filed as inconclusive are left out. Calls of active or inactive are those of the source. Unless noted, calls follow the shape of the dose curve; as a rule, active = well fitted curve in the direction sought with a large enough effect in the repeat runs; inconclusive = weak or mixed curves; inactive = no such curve, though single readings can be large; an effect the other way counts as inactive or inconclusive.

A short description of test [1]: qHTS assay to identify small molecule agonists of the estrogen receptor alpha (ER-alpha) signaling pathway in the presence of an antagonist - cell viability counter screen (AID 1259386).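 Also: cells exposed to compounds for 22 h at 37 °C before the viability read; nearly all actives have a fitted effect of over 30% in size.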 Also: potency is read from the fitted curve at half-maximal effect. The method in brief:
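In this counter screen, compound effects on VM7Luc4E2 viability were tested in the presence of the antagonist ICI-182,780 at 10.0nM final. Compounds were dosed at 15 concentrations, exposure lasted 22hr, and the CellTiter-Fluor signal was read.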

Test [2] concerns the target Progesterone receptor (Homo sapiens) (UniProt P06401). In words: qHTS assay to identify small molecule agonists of the progesterone receptor (PR) signaling pathway (AID 1346784; calls by dose curve; also: nearly all actives have a fitted effect of over 30% in size). The essentials:
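Beta-lactamase reporter read-out: after 16 hr compound treatment at 37C and a further 2 hr at room temperature with LiveBLAzer B/G FRET substrate, fluorescence was measured in PR-UAS-bla HEK 293T cells grown in 2% charcoal-stripped serum.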
Background: Quantitative high-throughput screening tests each substance at several concentrations.

For test [3] the target is unchanged. In words: qHTS assay to identify small molecule antagonists of the progesterone receptor (PR) signaling pathway (AID 1346795; active = well fitted inhibition curve with a large enough effect in the signal ratio in the repeat runs, not every such curve was filed as active; the % refers to the signal ratio). The essentials: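 Read-out is fluorescence from the LiveBLAzer B/G FRET substrate, cleaved by a UAS-controlled beta-lactamase in PR-UAS-bla HEK293T cells after 16 hr exposure to compound plus 1 nM promegestone (final), followed by 2 hr at room temperature.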

A short description of test [4]: qHTS assay to identify small molecule antagonists of the TGF-beta/Smad signaling pathway - cell viability counter screen (AID 1346824). Also: nearly all actives have a fitted effect of over 50% in size. The essentials:
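Cytotoxicity counter-screen run in the same wells as the beta-lactamase Smad reporter read: CellTiter-Glo luminescence after 30 min at room temperature. HEK 293T SBE-bla cells had 5 hr compound exposure at 37 C with TGF-beta1 (0.25 ng/mL stock).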

Test [5] is described as follows: qHTS assay to identify small molecule agonists of the TGF-beta/Smad signaling pathway (AID 1346859; active = well fitted activation curve with a large enough effect in the signal ratio in the repeat runs, not every such curve was filed as active; the % refers to the signal ratio; also: series mostly up to about 77 µM). The essentials:
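SBE-bla HEK 293T, 4,000 cells/well, plated o/n; cpd in DMSO, 5 hr, 37 C/5% CO2; B/G FRET substrate 2 hr RT; ex 405, em 460/530 nm.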

Test [6] in a line: Human pregnane X receptor (PXR) small molecule agonists, qHTS cell viability counter screen (AID 1346977). Also: nearly all actives have a fitted effect of over 50% in size. Also: potency is read from the fitted curve at half-maximal effect. The essentials:
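PXR-Luc HepG2, 2,000 cells/well, 5% charcoal-stripped FBS; 5hr settle; cpd 24hr, 37C/5% CO2; CellTiter-Fluor at 23hr, read 1hr later (fluorescence).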

Test [7] in a line: Caspase-3/7 induction in HepG2 cells by small molecules, qHTS assay (AID 1346978). Also: nearly all actives have a fitted effect of over 15% in size. The method in brief: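 Caspase-3/7 induction was measured by Caspase-Glo 3/7 luminescence (30 min, room temperature) after a 17 hr compound exposure of wild-type HepG2 cells seeded at 2,000 per well and pre-incubated 5 hr.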
Test [8] in a line: Caspase-3/7 induction in CHO-K1 cells by small molecules, qHTS assay (AID 1346980). Also: nearly all actives have a fitted effect of over 15% in size. The method in brief:
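Luminescent Caspase-Glo 3/7 read (30min, room temperature) quantified apoptosis induction. Cells were wild-type CHO-K1, treated with compound for 17hr at 37 C and 5% CO2.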

Test [9] deals with Nuclear receptor subfamily 1 group I member 2 (Rattus norvegicus) (UniProt Q9R1A7). In words: Rat pregnane X receptor (rPXR) activation by small molecules, qHTS assay (AID 1346983). Also: nearly all actives have a fitted effect of over 20% in size. Also: potency is read from the fitted curve at half-maximal effect. To be noted: rPXR luciferase reporter cells, One-Glo luminescence, 24 h; max activation: stronger effect = higher value. The essentials:
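Luminescent readout (One-Glo luciferase, 30 min room temperature) followed 24 hr compound treatment at 37 C of rPXR cells plated 2,000 per well and preincubated 5hr; qHTS format with compounds delivered in DMSO.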

Test [10] deals with Nuclear receptor subfamily 1 group I member 2 (Homo sapiens) (UniProt O75469). Put plainly: CYP3A4 induction through human pregnane X receptor (PXR) by small molecules, qHTS assay (AID 1346984). Also: nearly all actives have a fitted effect of over 40% in size. Also: potency is read from the fitted curve at half-maximal effect. The method in brief:
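Induction measured in HepG2-based DPX-2 cells co-expressing human PXR and a CYP3A4 promoter-driven luciferase. After a 24-hour compound exposure, cells received CYP3A4 luciferin substrate at 3uM final for 3 hours, and light output was then recorded.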

Test [11] has the same target. In words: Human pregnane X receptor (PXR) activation by small molecules, qHTS assay (AID 1346985). Also: nearly all actives have a fitted effect of over 40% in size. Also: potency is read from the fitted curve at half-maximal effect. The method in brief: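 DPX-2 cells (HepG2 co-transfected with a PXR response element and a CYP3A4-promoter luciferase construct) were seeded at 2,000 per well, rested 5 hr at 37C, then exposed to DMSO-dissolved compounds for 24 hr. Activation was read as luciferase luminescence.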

Test [12] addresses Cytochrome P450 2D6 (Homo sapiens) (UniProt P10635). Put plainly: Cytochrome P450 Family 2 Subfamily D Member 6 (CYP2D6) small molecule antagonists: luciferase reporter qHTS assay (AID 1671196). Also: nearly all actives have a fitted effect of over 50% in size. Also: potency is read from the fitted curve at half-maximal effect. The essentials: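 Test chemicals meet CYP2D6 plus proluciferin substrate (10 min, RT); NADPH regenerating solution then drives turnover for 1 h. Detection reagent halts the reaction; luminescence measured after 20 min.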
A general note: A reporter such as luciferase makes a cellular process visible.

A short description of test [13]: qHTS assay to identify small molecule antagonists of the progesterone receptor (PR) signaling pathway - cell viability counter screen (AID 1346798). Also: series mostly up to about 92 µM; nearly all actives have a fitted effect of over 50% in size. The essentials: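 HEK293T PR-UAS-bla, 2% charcoal-stripped FBS; 4 hr pre-plate; cpd + R5020, 16 h 37C; LiveBLAzer read first; then CellTiter-Glo 30 min RT, luminescence.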
Test [14] is described as follows: qHTS assay to identify small molecule agonists of the progesterone receptor (PR) signaling pathway - cell viability counter screen (AID 1346799; calls by dose curve; also: nearly all actives have a fitted effect of over 45% in size; also: potency is read from the fitted curve at half-maximal effect). The essentials:
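Luminescence from CellTiter-Glo, added after the beta-lactamase FRET read in the same wells, gave cytotoxicity in PR-UAS-bla HEK293T cells treated with compounds for 16 hr at 37C.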

The nature of test [15]: qHTS assay to identify small molecule agonists of the TGF-beta/Smad signaling pathway - cell viability counter screen (AID 1346829). Also: top concentration of the series differs between compounds; nearly all actives have a fitted effect of over 45% in size. The essentials: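 Here the cytotoxicity of library compounds is measured in SBE-bla HEK 293T cells treated for 5 hr, using CellTiter-Glo added to wells already read for the beta-lactamase reporter.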
Test [16] addresses Thyrotropin-releasing hormone receptor (Homo sapiens) (UniProt P34981). Put plainly: qHTS assay to identify small molecule antagonists of the thyrotropin-releasing hormone receptor (TRHR) signaling pathway (AID 1346877; active = well fitted inhibition curve with a large enough effect in the repeat runs, not every such curve was filed as active; also: series mostly up to about 51 µM). The method in brief:
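Kinetic fluorescence (3 min, 1 s resolution) following stimulation with TRH at 1 nM final; HEK293 cells bearing human TRHR; 5 min compound preincubation at RT; concentration-response over 15 points, triplicates.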

The target is the same in test [17]. In words: qHTS assay to identify small molecule agonists of the thyrotropin-releasing hormone receptor (TRHR) signaling pathway (AID 1346891; calls by dose curve; also: series mostly up to about 58 µM). The method in brief:
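Intracellular calcium rise, read as fluorescence every second for 3 min, served as the agonist signal in dye-loaded HEK293 cells expressing TRHR; each compound ran at 15 concentrations in triplicate.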

A short description of test [18]: Caspase-3/7 induction in HepG2 cells by small molecules, qHTS cell viability counter screen (AID 1346981). Also: series mostly up to about 92 µM; nearly all actives have a fitted effect of over 30% in size. The method in brief:
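In this quantitative HTS counter screen, compounds delivered in DMSO were left on unmodified HepG2 cells for 16 hr at 37 C. Viability was then determined fluorometrically with CellTiter-Fluor, in parallel with caspase-3/7 induction in the same wells.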

In test [19] the target is Nuclear receptor subfamily 1 group I member 2 (Homo sapiens) (UniProt O75469). In words: Human pregnane X receptor (PXR) small molecule agonists, qHTS assay (AID 1346982). Also: nearly all actives have a fitted effect of over 35% in size. Also: potency is read from the fitted curve at half-maximal effect. The essentials: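 Reporter HepG2 cells expressing PXR-Luc are cultured in charcoal-stripped FBS (5%), treated with compounds for 24 hr at 37 C, and assayed by ONE-Glo luminescence after 30 min at room temperature.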
Chain of Nuclear receptor subfamily 1 group I member 2 (Homo sapiens) (O75469 whole entry, looked up): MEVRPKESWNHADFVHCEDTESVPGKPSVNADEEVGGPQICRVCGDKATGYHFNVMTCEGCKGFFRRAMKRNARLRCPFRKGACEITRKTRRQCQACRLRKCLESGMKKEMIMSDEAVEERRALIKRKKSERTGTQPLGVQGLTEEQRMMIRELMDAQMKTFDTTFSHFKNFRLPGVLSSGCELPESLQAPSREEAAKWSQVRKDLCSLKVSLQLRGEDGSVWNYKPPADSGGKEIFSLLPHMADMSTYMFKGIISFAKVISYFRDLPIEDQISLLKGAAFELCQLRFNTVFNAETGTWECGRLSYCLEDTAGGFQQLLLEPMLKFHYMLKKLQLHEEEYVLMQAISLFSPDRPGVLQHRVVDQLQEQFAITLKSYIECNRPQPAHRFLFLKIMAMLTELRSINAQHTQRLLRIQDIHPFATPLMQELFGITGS

Test [20] is described as follows: Caspase-3/7 induction in CHO-K1 cells by small molecules, qHTS cell viability counter screen (AID 1346979). Also: nearly all actives have a fitted effect of over 35% in size. Also: potency is read from the fitted curve at half-maximal effect. The essentials:
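Cells (CHO-K1, wild type) are plated at 1,500 per well and incubated 5hr. Test compounds in DMSO are then pinned in, followed by 16hr at 37C and 5% CO2. Viability is read by CellTiter-Fluor fluorescence after 1hr.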
% is scaled to controls: 0 for no effect and ±100 for the full control effect.

Chain of Cytochrome P450 2D6 (Homo sapiens) (P10635 whole entry, looked up): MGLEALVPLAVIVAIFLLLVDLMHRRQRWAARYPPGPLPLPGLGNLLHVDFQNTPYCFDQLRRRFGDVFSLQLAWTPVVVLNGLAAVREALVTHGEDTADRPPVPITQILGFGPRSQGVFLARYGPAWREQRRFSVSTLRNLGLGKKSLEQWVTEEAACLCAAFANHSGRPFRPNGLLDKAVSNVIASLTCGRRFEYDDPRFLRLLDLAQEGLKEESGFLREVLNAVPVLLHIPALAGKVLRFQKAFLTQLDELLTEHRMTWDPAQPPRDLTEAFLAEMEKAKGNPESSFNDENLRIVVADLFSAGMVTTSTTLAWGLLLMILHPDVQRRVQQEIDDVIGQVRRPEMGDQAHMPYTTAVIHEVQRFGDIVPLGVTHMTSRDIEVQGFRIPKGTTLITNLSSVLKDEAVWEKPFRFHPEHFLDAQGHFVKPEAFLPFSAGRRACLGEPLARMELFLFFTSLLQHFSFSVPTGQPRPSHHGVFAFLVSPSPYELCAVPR
Chain of Thyrotropin-releasing hormone receptor (Homo sapiens) (P34981 whole entry, looked up): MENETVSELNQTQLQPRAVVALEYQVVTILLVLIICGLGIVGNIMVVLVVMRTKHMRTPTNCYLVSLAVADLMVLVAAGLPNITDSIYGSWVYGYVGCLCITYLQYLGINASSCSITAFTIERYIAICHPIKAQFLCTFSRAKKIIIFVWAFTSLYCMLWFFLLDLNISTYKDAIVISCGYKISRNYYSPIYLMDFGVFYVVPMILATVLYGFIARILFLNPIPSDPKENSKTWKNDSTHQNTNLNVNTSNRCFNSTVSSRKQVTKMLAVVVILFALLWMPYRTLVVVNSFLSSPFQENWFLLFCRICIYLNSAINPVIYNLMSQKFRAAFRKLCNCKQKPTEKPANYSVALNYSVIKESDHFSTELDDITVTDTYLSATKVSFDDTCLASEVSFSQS
Chain of Nuclear receptor subfamily 1 group I member 2 (Rattus norvegicus) (Q9R1A7 whole entry, looked up): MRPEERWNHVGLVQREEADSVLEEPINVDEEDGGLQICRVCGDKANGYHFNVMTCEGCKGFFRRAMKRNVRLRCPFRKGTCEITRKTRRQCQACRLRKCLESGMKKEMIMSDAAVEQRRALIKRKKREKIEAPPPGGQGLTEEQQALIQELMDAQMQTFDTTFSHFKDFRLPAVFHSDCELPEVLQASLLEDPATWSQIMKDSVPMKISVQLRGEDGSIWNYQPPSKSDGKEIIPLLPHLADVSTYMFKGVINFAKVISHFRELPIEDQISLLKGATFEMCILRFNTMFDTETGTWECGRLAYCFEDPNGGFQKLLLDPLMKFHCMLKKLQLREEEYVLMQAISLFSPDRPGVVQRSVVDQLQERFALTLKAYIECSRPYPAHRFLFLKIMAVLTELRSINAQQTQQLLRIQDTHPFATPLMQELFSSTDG
Chain of Progesterone receptor (Homo sapiens) (P06401 whole entry, looked up): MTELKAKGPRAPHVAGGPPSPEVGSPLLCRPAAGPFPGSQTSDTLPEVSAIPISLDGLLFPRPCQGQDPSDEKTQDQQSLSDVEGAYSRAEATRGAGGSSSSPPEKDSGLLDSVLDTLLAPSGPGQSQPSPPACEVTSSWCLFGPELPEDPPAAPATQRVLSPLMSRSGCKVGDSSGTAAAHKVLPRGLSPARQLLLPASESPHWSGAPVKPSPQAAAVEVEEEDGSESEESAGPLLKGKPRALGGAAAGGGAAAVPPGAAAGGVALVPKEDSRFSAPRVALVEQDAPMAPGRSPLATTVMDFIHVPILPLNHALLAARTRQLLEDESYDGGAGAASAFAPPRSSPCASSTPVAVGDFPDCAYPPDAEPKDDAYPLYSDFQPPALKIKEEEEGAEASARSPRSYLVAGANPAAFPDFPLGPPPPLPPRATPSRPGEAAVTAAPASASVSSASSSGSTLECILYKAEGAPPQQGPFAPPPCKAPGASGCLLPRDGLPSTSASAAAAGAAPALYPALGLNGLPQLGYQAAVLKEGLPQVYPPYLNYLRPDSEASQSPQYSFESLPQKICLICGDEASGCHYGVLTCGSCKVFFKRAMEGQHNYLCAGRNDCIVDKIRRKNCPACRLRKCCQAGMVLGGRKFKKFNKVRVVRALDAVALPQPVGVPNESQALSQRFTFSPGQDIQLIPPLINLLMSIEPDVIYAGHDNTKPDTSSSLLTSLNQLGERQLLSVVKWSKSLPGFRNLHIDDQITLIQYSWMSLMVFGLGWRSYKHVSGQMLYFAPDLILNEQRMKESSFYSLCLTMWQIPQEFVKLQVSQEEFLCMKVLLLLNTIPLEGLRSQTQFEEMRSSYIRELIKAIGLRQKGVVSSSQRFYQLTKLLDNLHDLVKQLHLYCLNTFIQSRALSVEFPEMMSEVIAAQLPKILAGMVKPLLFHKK

`CCCOC(C(=O)OC1CCN(C)CC1)(c1ccccc1)c1ccccc1`: the Potency entry in test [1], in [2], in test [3], in [4], in [5] and in test [7] was “inactive” in each case. For the same molecule, in test [8], the Potency entry was “inactive”. The Potency in [6] is 23.7 µM (active); in test [9], 15.8 µM (active); in test [10] it was 28.2 µM (active); in test [11], 14.1 µM (active); in test [12], 7.76 µM (active).

For `CC(C)Cc1ccc(C(C)C(=O)OCc2ccccn2)cc1` (configuration not stated), the Potency entry in [1], in [2], in test [13], in [14], in [4] and in [5] was “inactive” throughout. For the same molecule, the Potency entry in test [17], in [6], in [7], in test [8] and in [18] was “inactive” throughout. The molecule was called inactive in test [15] and in test [16].

Take `CO[C@@H]1[C@H](OC(=O)/C=C/C=C/C=C/C=C/C(=O)O)CC[C@]2(CO2)[C@H]1[C@@]1(C)O[C@@H]1CC=C(C)C`: the Potency result in [1], in [2], in test [13], in [14], in [4] and in test [5] was “inactive” throughout. The Potency result in test [17], in test [6], in test [7], in test [18], in [10] and in test [11] was “inactive” each time. The molecule was classed as inactive in test [15] and in [16]. Moreover, in [19], the Potency was 15.4 µM (active). Moreover, the max activation in test [9] is 0.0882%.

Consider `CCC(C)(C)CC`, for which the Potency result in test [1], in test [2], in test [13], in test [14], in test [4] and in [5] was “inactive” each time. Besides, the Potency result in [6], in test [7], in [20], in test [8], in test [18] and in [12] was “inactive” each time. Further, the molecule was called inactive in test [15].

As to `CN(Cc1ccc(C(C)(C)C)cc1)Cc1cccc2ccccc12`, the Potency result in test [1], in test [2], in test [3], in test [5], in [17] and in test [6] was “inactive” in each case. The Potency result in [20], in test [8] and in test [18] was “inactive” each time. Besides, the Potency in test [14] was 10.6 µM (active); in test [12], 0.347 µM (active). For the same molecule, the molecule was called inactive in test [15] and in test [16]. The max activation in test [9] is 1.25%.

Take `O=C1[C@H]2CCCC[C@H]2C(=O)N1CCCCN1CCN(c2nsc3ccccc23)CC1`: the Potency in [1] is 29.8 µM (active); in [19], 5.31 µM (active); in test [11] it was 12.6 µM (active). Moreover, the Potency result in test [2], in test [13], in [14], in test [4], in test [5] and in test [17] was “inactive” each time. Besides, the Potency entry in test [7], in test [8] and in test [18] was “inactive” each time. For the same molecule, the outcome in test [15] and in [16] was inactive. In test [9], the max activation is 2.09%.

Regarding `CCCCCCCCCCCCCCCCOS(=O)(=O)O`, the Potency entry in [1], in test [2], in [3], in test [4], in [5] and in test [7] was “inactive” throughout. For the same molecule, the Potency entry in test [8], in [18] and in test [19] was “inactive” throughout. The Potency in [14] was 18.8 µM (active).

Consider `CCNc1cc(O)ccc1C`, for which the Potency result in test [1], in test [2], in test [13], in test [14], in test [4] and in [5] was “inactive” each time. For the same molecule, the Potency entry in test [17], in [6], in [7], in test [8] and in test [18] was “inactive” in each case. The outcome in test [15] and in test [16] was inactive. Moreover, the Potency in [20] was 60.4 µM (active); in test [19] it was 48 µM (active); in test [12] it was 39.5 µM (active).

Take `CC(C)=CCC/C(C)=C/CC/C(C)=C/CO`: the Potency entry in test [1], in [2], in [13], in test [14], in test [4] and in test [5] was “inactive” throughout. The Potency entry in [17], in test [7], in test [8] and in test [18] was “inactive” each time. Besides, the call in test [15] and in test [16] was inactive. Besides, the Potency in test [12] was 39.9 µM (active).

Values taken from PubChem BioAssay (Tox21).
